Our source for the composite z-score values is PubChem BioAssay.

Alpha-bungarotoxin (Bungarus multicinctus), sequence (P60615 whole entry, looked up): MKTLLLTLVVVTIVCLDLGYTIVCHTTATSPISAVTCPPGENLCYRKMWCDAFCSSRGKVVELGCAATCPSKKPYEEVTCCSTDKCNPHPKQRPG

The test addresses Alpha-bungarotoxin (Bungarus multicinctus) (UniProt P60615). Nature of the test: compounds binding labelled alpha-BTX control protein – biochemical, small-molecule microarray, Alexa647 label, 635/667 nm fluorescence, artefact control for SMM control protein annotation, profiling panel (AID 1117). The conditions noted are these: alpha-BTX-A647 binding fluorescence, higher = more signal.
Consider `COC(=O)[C@@]1(Cc2ccccc2)[C@H]2c3cc(C(=O)N4CCCC4)[nH]c3C[C@H]2CN1C(=O)c1ccccc1`, for which the composite z-score is -0.243.
`O=C(O)[C@H](Cc1ccccc1)n1cc(-c2ccccn2)nn1` showed a composite z-score of 0.35.
For the compound `O=C1O[C@@H](c2ccccc2)[C@@H](c2ccccc2)N2[C@@H](c3ccccc3OCCO)[C@]3(C(=O)Nc4ccc(C#CCCO)cc43)[C@@H](C(=O)N3CCN(c4ncccn4)CC3)[C@H]12`, the composite z-score is 1.23.
`COc1ccc([Si](C)(C)[C@@H]2[C@@H](CCO)O[C@]3(C(=O)N(Cc4cccc(N5C(=O)c6ccccc6Oc6ccccc65)c4)c4ccccc43)[C@H]2C)cc1` came in with a composite z-score of -0.115.
On to `CN(C)CCCN1C(=O)[C@@]2(c3ccc([N+](=O)[O-])cc3)CC(=O)N(CC34CC5CC(CC(C5)C3)C4)[C@@H]2c2ccc(CO)cc21`, for which the composite z-score is -0.0251.
Regarding `C[C@]12C(=O)N(CCCCCCO)[C@@H]3C(=O)N(c4ccc(Cl)cc4)CC=CC31O[C@@H]1/C=C\CCCOC(=O)C12` (some centres undefined), the composite z-score was -0.0604.
Regarding `CC1CC/C=C\[C@H]2OC34C=CCN(c5ccc6ccccc6c5)C(=O)[C@H]3N(C(CO)C(C)C)C(=O)[C@@H]4C2C(=O)O1` (some centres undefined), the composite z-score was 0.462.
As for `O=C1O[C@@H](c2ccccc2)[C@@H](c2ccccc2)N2[C@@H](c3ccc(O)cc3)[C@]3(C(=O)Nc4ccc(C#CC5=CCCCC5)cc43)[C@@H](C(=O)N3CCN(c4ncccn4)CC3)[C@H]12`, the composite z-score stood at 0.862.
Take `C[C@H]1ON(c2ccc(C(=O)OC(C)(C)C)cc2)[C@@H](c2ccc(O)cc2)[C@@H]1C(=O)N1C(=O)OC[C@@H]1c1ccccc1`: the composite z-score was found to be 0.413.
